Most compounds without a hit are left out; they make up all but 6% or so of the library.
PLK1 PBD inh = blocks phosphopeptide binding to human PLK1 polo-box domain; AID 720504; P53350; Plk1 PBD binding of FITC phosphopeptide, fluorescence polarization; Potency, µM, for inactives: max response, negative = inhibition, hits mostly inhibitors; actives 2.8% (n = 360,000); further: series mostly up to about 57 µM; nearly all actives have a fitted effect of over 65% in size
VDR inhibitor = blocks the human vitamin D receptor. VDR-SRC2-3 peptide fluorescence polarization, 2 h. AID 504847. P11473. actives 0.93% (n = 400,000). Potency, µM, for the others: max response, negative = inhibition, actives largely listed as inhibitors
Target sequence (P11473 whole entry, looked up): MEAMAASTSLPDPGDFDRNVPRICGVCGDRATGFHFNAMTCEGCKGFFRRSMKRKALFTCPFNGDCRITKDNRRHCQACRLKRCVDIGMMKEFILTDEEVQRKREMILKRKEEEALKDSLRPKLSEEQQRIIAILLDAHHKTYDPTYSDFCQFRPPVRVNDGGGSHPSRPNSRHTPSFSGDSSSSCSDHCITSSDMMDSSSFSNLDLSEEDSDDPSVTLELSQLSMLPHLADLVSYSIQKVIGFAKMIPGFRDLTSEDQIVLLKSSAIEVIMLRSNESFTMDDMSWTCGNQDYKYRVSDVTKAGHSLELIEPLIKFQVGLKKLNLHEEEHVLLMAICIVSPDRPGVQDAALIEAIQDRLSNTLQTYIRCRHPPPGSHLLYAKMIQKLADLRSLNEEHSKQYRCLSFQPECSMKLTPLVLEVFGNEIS
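Compounds are added to VDR with labelled SRC2-3 coactivator peptide and held 2 h at room temperature. Inhibition of the VDR–peptide interaction is then read as a change in fluorescence polarization.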
Tau ThT inhib = tau fibrillization inhibition (ThT binding) | actives 2.1% (n = 270,000) | P10636 | AID 1460 | recombinant tau K18 P301L, heparin-induced fibrillization, ThT fluorescence | Potency, µM (doses to about 57.4 µM), for the others: at the top dose activity, negative = inhibition, actives largely listed as inhibitors; further: nearly all actives have a fitted effect of over 55% in size
Target sequence (P10636 561-689 P618L limits assumed): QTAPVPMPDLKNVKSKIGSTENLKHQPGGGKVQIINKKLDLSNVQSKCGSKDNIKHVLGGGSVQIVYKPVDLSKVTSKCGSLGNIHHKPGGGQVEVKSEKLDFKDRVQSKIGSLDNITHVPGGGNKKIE
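Using a mix of unlabeled (15 uM) and Alexa 594-labeled (0.24 uM) tau K18 P301L, heparin-triggered fibrillization over 6 hr at 37 C was scored by ThT fluorescence.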
Tau fibril FP = blocks human tau fibril formation measured by polarization; P10636; K18 P301L tau heparin fibrillization, Alexa594 FP, 6 h; Potency, µM (titrated, usually from 57.7 µM), for inactives: top-dose activity, negative = inhibition, most hits filed as inhibitors; actives 0.39% (n = 280,000); AID 1468; further: nearly all actives have a fitted effect of over 55% in size
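Human tau K18 […] P301L fragment, 15 uM unlabeled plus 0.24 uM Alexa 594-labeled tau (final), with compound and 20 uM heparin in 100 mM sodium acetate pH 7; 6 hr at 37 C, then Alexa 594 FP read.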
Tau fluor cs = counter-screen for tau fibril formation inhibitors; tau K18 P301L Alexa594 fluorescence, heparin fibrillization; Potency, µM (highest dose often 57.7 µM), without a hit: at the highest dose activity change, negative = decrease; actives 0.93% (n = 280,000); further: nearly all actives have a fitted effect of over 55% in size
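Human tau K18 P301L (15 uM unlabeled, 0.24 uM Alexa 594-labeled) in 100 mM sodium acetate pH 7 with 20 uM heparin, 6 hr at 37 C. ThT 30 uM added, 1 hr ambient; Alexa 594 FP and total fluorescence read at 555/632 nm.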
Sfp inh = blocks B. subtilis Sfp PPTase activity; Q9F4F7; actives 3.5% (n = 310,000); Biochemical Sfp PPTase activity, qHTS; Potency, µM, for inactives: largest response in the series, negative = inhibition, hits mostly inhibitors;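 further: the enzyme is Sfp with the accession as filed and its product quenches rhodamine fluorescence; 0% = enzyme reaction without inhibitor and -100% = no enzyme wells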
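After 15 min at room temperature with compound, 15 nM Sfp received 5 uM rhodamine-CoA plus 12.5 uM BHQ-2-ybbR (50 mM Hepes pH 7.6, 10 mM MgCl2). Rate came from the fluorescence difference over 30 min, ex 525/em 598 nm.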
* = called active by the depositor; ? = inconclusive; · = not tested or not shown; ! = not confirmed by another sample; [ ] = another dose, or the depositor's remark. The call rests on the fitted dose curve; in most records, active means well fitted curve in the direction sought with a large enough effect; inconclusive means small, poorly fitted or top-dose-only effect, or another doubt; inactive means no such curve, though single readings can be large; an effect the other way counts as inactive or inconclusive. Unless noted, on the % scale 0 is the no-effect control and ±100 the full control effect; potency means the concentration at half of the fitted maximal effect.

SMILES | PLK1 PBD inh | VDR inhibitor | Tau ThT inhib | Tau fibril FP | Tau fluor cs | Sfp inh
Cc1cccc(Cc2c(C)nc3nc(SCc4ccccc4C)nn3c2C)c1 | · | 8.5% | -18.5% | -4.2% | -18.5% | ·
CCN1CCN(CC(=O)c2ccc(C)cc2)CC1 | 2.6% | 2.0% | · | · | · | 79.4µM*
COC(=O)[C@]12CCCCC=C1N(Cc1ccc(Cl)cc1Cl)C(=O)[C@H](CC(=O)N1CCN(C(=O)C3CC3)CC1)C2 | -4.3% | · | · | · | · | ·
N#Cc1nc(N)nc(N2CCCCC2)n1 | · | -11.9% | · | · | · | ·
COC(=O)c1c(SCC(=O)Nc2cccc(C(F)(F)F)c2)[nH]c2ccccc2c1=O | · | 17.9% | 14.1µM* | -8.2% | 15.8µM*[quencher] | ·
Cc1c(-c2csc(N)n2)cnn1C | ? | -16.7% | -13.2% | -4.7% | -0.9% | -0.7%
COc1ccc(NC(=S)Nc2ccccc2OC)c(OC)c1 | -17.7% | 4.2% | 3.8% | -3.3% | -3.1% | ?
CC(NC(=O)Nc1cc(Cl)ccc1Cl)c1c(-n2cccc2)sc2c1CCCC2 (centres undefined) | · | 6.9% | 1.4% | 10.4% | 3.2% | ·
C=C(C)COc1ccc(-c2n[nH]c(C)c2-c2ccc(OC)c(OC)c2)c(O)c1 | 5.6% | 5.5% | -9.5% | -10.5% | 14.1µM*[quencher] | 23.9%
Cc1oncc1-c1cn2ccccc2n1 | -3.7% | 10.0% | -11.5% | -1.6% | -7.8% | 8.7%
CCOC(=O)CSc1nnc(NC(=O)CN2CCCCC2)s1 | 26.7µM* | -28.4% | · | · | · | -12.7%
COC(=O)C(C(=O)OC)[C@@H]1O[C@@]23COC=C[C@]2(C)[C@H]3c2ccccc21 | · | -7.3% | -7.8% | -3.6% | -10.5% | -6.7%
COCC1=C2c3ccccc3[C@@H]3CNC(=O)C3(C(=O)OC)C[C@@H]2n2c(=O)n(-c3ccccc3)c(=O)n2C1 (some centres undefined) | · | -1.9% | -4.2% | 1.6% | -1.6% | 3.8%
CCN1CCCC1CN=Cc1c(O)n(-c2ccccc2)c(=O)c2ccccc12 (centres undefined) | -8.9% | 3.5% | -15.6% | 0.2% | -4.4% | 10.9%
COc1cc(Nc2nc(-c3ccccc3)c3cc(C)ccc3n2)cc(OC)c1OC | ? | -12.6% | 15.8µM* | ? | ? | -25.7%
C=CCN(C(=O)CSc1nc2c(sc3ccccc32)c(=O)n1CCN(CC)CC)c1ccccc1 | -8.9% | ? | ? | ? | -21.6% | 50.1µM*
Cc1cc2nc(C)c(=O)n(C)c2cc1C | 13.4µM* | ? | 1.5% | -2.3% | 1.8% | 0.5%
CSc1ccc(CNC(=O)C(C)n2nc(C)c3c(C)n(-c4ccccc4)nc3c2=O)cc1 (centres undefined) | 21.2µM* | -21.4% | · | · | · | 4.6%
CCc1ccc(Nc2n[n+](-c3ccccc3)c(-c3cc(OC)c(OC)cc3Br)s2)cc1 | -14.6% | -6.3% | · | · | · | -7.7%
COc1cccc(-c2nc(N3CCN(C)CC3)c3ccccc3n2)c1 | · | -5.5% | · | · | · | 7.0%
CC(=O)c1ccc(NC(=O)c2cc(C3CC3)nc3c2c(C)nn3-c2ccc(C)cc2)cc1 | · | 15.5% | 12.3% | -13.5% | -8.1% | ·
COc1ccc(CC(=O)Nc2ccc3nc(Nc4ccc(OC)cc4)cc(C)c3c2)cc1 | · | 13.6% | ? | 2.2% | 3.55µM*[quencher] | ·
Fc1ccc2nc(Nc3nc4cc5c(cc4s3)OCCO5)sc2c1 | -6.6% | -27.2% | 10µM* | -6.1% | 14.1µM*[quencher] | -11.5%
O=C1N/C(=N/N=C/c2ccco2)SC1Cc1ccccc1 (centres undefined) | -2.2% | -18.6% | 0.9% | -7.9% | 7.0% | -15.2%
CCc1ccc(Nc2n[n+](-c3ccccc3)c(-c3ccc(N(CC)CC)cc3)s2)cc1 | 49.1% | -4.3% | · | · | · | 50.1µM*
SMILES | PLK1 PBD inh | VDR inhibitor | Tau ThT inhib | Tau fibril FP | Tau fluor cs | Sfp inh
O=C(Nc1ccc(F)c(Cl)c1)Nc1c[nH]c(=O)[nH]c1=O | · | 6.7% | 7.9% | -1.1% | -7.5% | ·
NCc1c(O)ccc2ccccc12 | · | · | ? | 7.4% | -18.8% | 13.0%
CCO/C=C1/C(=O)N(CC)c2ccccc21 | 15µM* | -16.8% | -6.9% | ? | ? | 11.8%
Cc1ccc(-c2nc(NCc3ccco3)c3ccccc3n2)cc1 | -5.0% | 4.9% | ? | ? | ? | 0.1%
Cc1ccc(N(CC2=NCCN2)c2cccc(O)c2)cc1 | 0.9% | -1.9% | ? | 16.6% | -15.6% | 79.4µM*!
COC(=O)c1scc(-c2ccc(C)cc2)c1S(=O)(=O)Nc1ccc(OC(F)(F)F)cc1 | · | 15.0% | 2.5% | -10.7% | 0.3% | ·
CC(CC(=O)N1CCc2ccccc21)S(=O)(=O)c1ccc2c(c1)NC(=O)CO2 (centres undefined) | 26.7µM* | -9.2% | · | · | · | 9.3%
O=C1OC(c2ccccc2)c2ccccc21 (centres undefined) | -6.7% | -12.5% | -8.8% | -1.4% | -8.1% | -12.3%
Cn1ccc(-c2ccccc2)n1 | -3.1% | 12.9% | -4.7% | 5.9% | 2.1% | 17.7%
CC1=C(C(=O)OCC(Cl)(Cl)Cl)N2C(=O)C(NC(=O)Cc3ccccc3)C2SC1 (centres undefined) | -28.7% | -10.5% | -1.8% | 7.4% | -7.8% | ?
CS(=O)(=O)Nc1cccc(-c2nc(NCc3ccccc3)c3ccccc3n2)c1 | · | 50.1µM* | · | · | · | 5.6%
O=C(O/N=C\c1ccc(N2CCCCC2)c([N+](=O)[O-])c1)c1cccc(Cl)c1 | -1.0% | -9.3% | ? | 5.7% | -23.8% | -2.2%
COc1cc(CNc2ccc(N3CCCC3)cc2)ccc1OCc1ccccc1 | -18.0% | 35.5µM* | 5.01µM* | ? | ? | ?
CCOc1ccc(C(=O)c2cn(Cc3ccc(OC)cc3)c3cc(OC)c(OC)cc3c2=O)cc1 | · | -2.5% | -24.7% | 1.9% | -15.7% | ·
CCCS(=O)(=O)Nc1cc2c(cc1NCc1ccccc1)n(C)c(=O)n2C | · | -9.6% | ? | -19.8% | ? | ·
COc1ccc(OC)c(-n2c(CNC3CCN(Cc4ccccc4)CC3)nc3ccccc3c2=O)c1 | -5.7% | -9.9% | -22.1% | -2.0% | -10.5% | 14.8%
C[C@@H]1C(c2ccccc2)=NN(c2ccccc2)[C@H]1C(=O)N1CCOC1=O | 0.6% | -0.7% | ? | 12.3%[81.3 µM] | ? | 10.0%
COc1ccc(C(=O)/C(=C\c2ccco2)N2C=CC=CC2=C(C#N)C#N)cc1 | 21.2µM* | 39.8µM* | 12.6µM* | ? | ? | 17.8µM*

Screening data (PubChem)
